Assay [1] can be described thus: qHTS RealTime-Glo MT Cell Viability Assay in HEK293 cells - 16 hour (AID 1224872). Note: nearly all actives have a fitted effect of over 50% in size. Note: potency is the fitted concentration of half-maximal effect. The method in brief: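 Nonlytic real-time viability readout: viable cells convert prosubstrate to NanoLuc substrate, giving luminescence proportional to live cell number. HEK293, 600 cells/well, compound added after 5 h, continuous culture at 37 C.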
A short description of assay [2]: qHTS RealTime-Glo MT Cell Viability Assay in HepG2 cells - 8 hour (AID 1224873). Note: nearly all actives have a fitted effect of over 55% in size. The method in brief: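 HepG2 cells mixed with RealTime-Glo MT reagents (NanoLuc plus cell-permeant prosubstrate) were seeded at 600 cells/well, incubated 5 h at 37 C/5% CO2, then pinned with compounds in DMSO; nonlytic luminescence tracked viability during 40 h treatment.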
The nature of assay [3]: qHTS RealTime-Glo MT Cell Viability Assay in HEK293 cells - 40 hour (AID 1224874). Note: nearly all actives have a fitted effect of over 50% in size. Note: potency is the fitted concentration of half-maximal effect. Conditions: RealTime-Glo luminescence; max response: active compounds read low. The method in brief: (§1)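 qHTS format; HEK293 cells with NanoLuc/prosubstrate reagent, 37 C/5% CO2 for 5 h pre-dosing; compounds 23 nL in DMSO; luminescence at each time point reflects viable cells.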
Assay [4] can be described thus: A CellTox Green Cytotoxicity Assay to monitor cytotoxicity in HEK293 cells - 24 hour (AID 1224875). Note: nearly all actives have a fitted effect of over 45% in size. Note: potency is the fitted concentration of half-maximal effect. The method in brief: (§2)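 Each value comes from one timepoint of a single continuous run in which HEK293 cells with CellTox Green were exposed to compound for up to 40 h at 37 C, dye fluorescence rising with cell death.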
Assay [5] can be described thus: A CellTox Green Cytotoxicity Assay to monitor cytotoxicity in HepG2 cells - 16 hour (AID 1224876). Note: nearly all actives have a fitted effect of over 45% in size. The method in brief:
(§3)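 Continuous culture of HepG2 cells with a membrane-impermeant DNA dye; rising fluorescence marks dead cells. Compound exposure lasted up to 40 h at 37 C, with reads every 8 h from 0 h.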

Assay [6] in a line: qHTS RealTime-Glo MT Cell Viability Assay in HepG2 cells - 32 hour (AID 1224877). Note: nearly all actives have a fitted effect of over 55% in size. In a few lines:
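Luminescence read-out: viable HepG2 cells reduce a prosubstrate to a NanoLuc substrate, giving a signal proportional to live cell number. Reads taken at 0, 8, 16, 24, 32 and 40 h of compound exposure at 37 C.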

Assay [7] in a line: A CellTox Green Cytotoxicity Assay to monitor cytotoxicity in HepG2 cells - 24 hour (AID 1224878). Note: nearly all actives have a fitted effect of over 45% in size. In a few lines:
as §3

The nature of assay [8]: A CellTox Green Cytotoxicity Assay to monitor cytotoxicity in HepG2 cells - 40 hour (AID 1224879). Note: nearly all actives have a fitted effect of over 40% in size. Note: potency is the fitted concentration of half-maximal effect. The method in brief:
as §3

The nature of assay [9]: qHTS RealTime-Glo MT Cell Viability Assay in HEK293 cells - 0 hour (AID 1224880). Note: top concentration of the series differs between compounds; nearly all actives have a fitted effect of over 45% in size. In a few lines: as §1
The nature of assay [10]: A CellTox Green Cytotoxicity Assay to monitor cytotoxicity in HEK293 cells - 32 hour (AID 1224881). Note: nearly all actives have a fitted effect of over 40% in size. Note: potency is the fitted concentration of half-maximal effect. The method in brief: as §2

Each structure is given as a SMILES string. Results filed as inconclusive are left out. Unmarked numbers belong to inactive results. The source made the active and inactive calls. Calls come from the whole dose curve; as a rule, active = well fitted curve in the direction sought with a large enough effect in the repeat runs; inconclusive = weak or mixed curves; inactive = no such curve, though single readings can be large; an effect the other way counts as inactive or inconclusive.

In PubChem BioAssay (Tox21) one finds Potency, max response and outcome data, which are given here for 24 compounds.
% is set by controls: 0 for no effect and ±100 for the full control effect.

On to `COP(N)(=S)Oc1ccccc1C(=O)OC(C)C` (stereo unspecified), for which the Potency result in [1], in assay [2], in assay [4], in assay [5], in [6] and in assay [7] was “inactive” each time. Besides, the Potency result in assay [8] and in [10] was “inactive” throughout. The max response in [3] was -8.89%. The compound was classed as inactive in assay [9].

In the case of `O=[N+]([O-])c1cc(Cl)c(Cl)c(Cl)c1`, the Potency result in assay [1], in [2], in assay [5], in assay [6] and in assay [8] was “inactive” in each case. The max response in [3] was 5.08%. Further, the Potency in [4] and in [10] was 21.7 µM (active) in each case. Moreover, in assay [9], the outcome was inactive.

Turning to `CNCC(=O)c1ccc(O)c(O)c1`, the Potency entry in assay [1], in assay [2], in assay [4], in assay [5], in assay [6] and in assay [7] was “inactive” throughout. Also, the Potency result in [8] and in assay [10] was “inactive” in each case. Also, in [3], the max response was 2.09%. Further, in assay [9], the call was inactive.

As to `c1ccc(N2CCNCC2)cc1`, the Potency result in [1], in assay [2], in assay [4], in assay [5], in assay [6] and in [7] was “inactive” throughout. Also, the Potency entry in assay [8] and in assay [10] was “inactive” in each case. Moreover, in [3], the max response was 16.9%. For the same compound, the compound was classed as inactive in [9].

On to `c1cc[c]([Hg][c]2ccccc2)cc1`, for which the Potency was 34.7 µM (active) in assay [1]; 24.5 µM (active) in [3]; 43.6 µM (active) in [4]; 49 µM (active) in assay [8]; 38.9 µM (active) in [10]. In addition, the Potency result in assay [2], in assay [5] and in assay [6] was “inactive” in each case. In assay [9], the compound was called inactive.

In the case of `CNC(=O)Oc1ccc(N(C)C)c(C)c1`, the Potency entry in [1], in assay [2], in [4], in [5], in assay [6] and in [8] was “inactive” each time. Besides, the Potency entry in assay [10] is “inactive”. In assay [3], the max response is -14.9%. The compound was called inactive in assay [9].

For `CCOP(=S)(OCC)SCSc1ccc(Cl)cc1`, the Potency result in [1], in [2], in [4], in assay [5], in assay [6] and in assay [8] was “inactive” in each case. Besides, the Potency result in assay [10] was “inactive”. Also, the max response in assay [3] is -2.07%. Besides, the outcome in assay [9] was inactive.

With `COC(=O)C(C)Oc1ccc(Oc2ccc(Cl)cc2Cl)cc1` (stereo unspecified), the Potency result in [1], in [2], in [4], in [5], in assay [6] and in assay [8] was “inactive” throughout. Further, in assay [10], the Potency entry is “inactive”. Also, the max response in assay [3] was -8.07%. Moreover, in assay [9], the outcome was inactive.

In the case of `CSc1ccc(C(=O)C(C)(C)N2CCOCC2)cc1`, the Potency result in assay [1], in assay [2], in [4], in assay [5], in [6] and in assay [7] was “inactive” in each case. Further, the Potency result in assay [8] and in assay [10] was “inactive” throughout. In addition, the max response in assay [3] was 0.297%. Also, in assay [9], the outcome was inactive.

On to `CC(C(=O)c1ccccc1)N(C)C` (stereo unspecified), for which the Potency entry in assay [1], in assay [2], in [4], in [5], in assay [6] and in [8] was “inactive” in each case. In addition, the Potency result in [10] is “inactive”. In [3], the max response is 2.47%. In addition, the call in assay [9] was inactive.

Regarding `CS(=O)(=O)c1cc(C(F)(F)F)ccc1C(=O)c1cnoc1C1CC1`, the Potency entry in [1], in [2], in assay [4], in assay [5], in [6] and in [8] was “inactive” throughout. Moreover, the Potency result in [10] was “inactive”. The max response in [3] was -3.5%. In addition, the result in assay [9] was inactive.

Regarding `BrCCCCCCBr`, the Potency entry in assay [1], in assay [2], in [4], in assay [5], in assay [6] and in [8] was “inactive” throughout. Further, the Potency result in [10] is “inactive”. Moreover, the max response in [3] was 2.7%. Also, in assay [9], the compound was classed as inactive.

On to `CCN(CC)c1nc(C)cc(OP(=S)(OC)OC)n1`, for which the Potency result in assay [1], in [2], in [4], in [5], in assay [6] and in [7] was “inactive” throughout. In addition, the Potency result in assay [8] and in [10] was “inactive” each time. For the same compound, the max response in assay [3] was 2.28%. The call in [9] was inactive.

For the compound `CCC(=O)C(CCN(C)C)(c1ccccc1)c1ccccc1`, the Potency entry in assay [1], in assay [2], in assay [4], in assay [5], in assay [6] and in assay [7] was “inactive” throughout. For the same compound, the Potency entry in [8] and in [10] was “inactive” each time. Besides, in assay [3], the max response is -20.5%. Moreover, the result in [9] was inactive.

`CCC(C)n1c(=O)[nH]c(C)c(Br)c1=O` (stereo unspecified): the Potency result in assay [1], in assay [2], in assay [4], in assay [5], in assay [6] and in assay [7] was “inactive” throughout. The Potency result in assay [8] and in assay [10] was “inactive” throughout. Also, the max response in assay [3] was 0.435%. In addition, the compound was classed as inactive in assay [9].

On to `CCOC(=O)/C=C(C)/C=C/C[C@@H](C)CCCC(C)C`, for which the Potency entry in [1], in [2], in assay [4], in assay [5], in [6] and in assay [7] was “inactive” each time. The Potency result in assay [8] and in [10] was “inactive” in each case. Further, in assay [3], the max response was 8.55%. For the same compound, the call in [9] was inactive.

As for `CC(C=O)Cc1ccc2c(c1)OCO2` (stereo unspecified), the Potency result in [1], in assay [2], in assay [4], in [5], in assay [6] and in assay [8] was “inactive” throughout. The Potency result in assay [10] was “inactive”. Also, the max response in [3] is 0.337%. Also, the compound was classed as inactive in [9].

Regarding `CN1C[C@@H](NS(=O)(=O)N(C)C)C[C@@H]2c3cccc4c3c(cn4C)C[C@H]21`, the Potency result in assay [1], in assay [2], in [4], in assay [5], in assay [6] and in assay [7] was “inactive” throughout. The Potency result in [8] and in assay [10] was “inactive” throughout. The max response in assay [3] was -20.7%. In assay [9], the compound was classed as inactive.

In the case of `ClCC(Cl)(Cl)Cl`, the Potency result in assay [1], in [2], in assay [4], in [5], in assay [6] and in assay [8] was “inactive” each time. For the same compound, the Potency entry in [10] was “inactive”. In addition, the max response in [3] was -0.0203%. For the same compound, the result in assay [9] was inactive.

For the compound `CCOP(=S)(OCC)SCSP(=S)(OCC)OCC`, the Potency entry in assay [1], in assay [2], in [4], in assay [5], in assay [6] and in assay [8] was “inactive” each time. Moreover, the Potency entry in [10] was “inactive”. In addition, in [3], the max response was 7.42%. Besides, the outcome in assay [9] was inactive.

For `O=C1OC(CCN2CCCCC2)OC1(c1ccccc1)c1ccccc1` (stereo unspecified), the Potency entry in assay [1], in [2], in assay [4], in assay [5], in [6] and in assay [7] was “inactive” each time. Besides, the Potency entry in assay [10] is “inactive”. Besides, the max response in assay [3] is 5.83%. Moreover, the outcome in assay [9] was inactive.

Turning to `CC1CCC(=O)O1` (stereo unspecified), the Potency result in assay [1], in [2], in assay [4], in [5], in assay [6] and in assay [8] was “inactive” in each case. For the same compound, the Potency entry in assay [10] was “inactive”. The max response in assay [3] was -22.6%. For the same compound, the compound was called inactive in [9].

As to `C=C(C)CN(CC)c1c([N+](=O)[O-])cc(C(F)(F)F)cc1[N+](=O)[O-]`, the Potency entry in assay [1], in [2], in assay [4], in [5], in [6] and in assay [7] was “inactive” throughout. The Potency result in assay [8] and in assay [10] was “inactive” in each case. In addition, the max response in [3] was 0.654%. Besides, the compound was called inactive in assay [9].

As for `O=C1OC(=O)C2C1C1(Cl)C(Cl)=C(Cl)C2(Cl)C1(Cl)Cl` (stereo unspecified), the Potency result in assay [1], in [2], in assay [4], in assay [5], in assay [6] and in [8] was “inactive” in each case. Further, the Potency entry in assay [10] is “inactive”. Also, in assay [3], the max response was -0.525%. Besides, the compound was classed as inactive in assay [9].
